Screens (PubChem BioAssay)
Pf Dd2 growth = inhibitors of Plasmodium falciparum Dd2 growth | P. falciparum Dd2 growth, SYBR Green, 72 h | Potency, µM (highest dose often 28.9 µM), most hits filed as inhibitors | 4.3% of 120,000 active; active means well fitted inhibition curve with a large enough effect; further: nearly all actives have a fitted effect of over 65% in size
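Readout: SYBR Green fluorescence, 485 nm excitation, 535 nm emission, after ~16 h lysis at 37C. Before that, Dd2-infected red cells (2.5% hematocrit) grew 72 h with compound, 29 uM top final concentration.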
Each line names hits and unclear results; the compound was inactive in the other large screens. The entries come from a sample that favours hits as a whole.

O=C(N[C@H](c1ccccn1)C1CC(O)C1)c1cc(=O)n(-c2ccccc2)[nH]1 (stereo partly drawn)	Pf Dd2 growth 1.4µM
O=Cc1ccccc1-c1ccccc1F	none
O=C1CC(c2ccccc2)N(C(=O)C2CC2)CCCN(C(=O)c2ccc3ccccc3n2)CCN1 (stereo not drawn)	none
CC(C)(C)C(=O)N1CCC2(CC1)CC(c1ccccc1)C(=O)N(C1CC1)C2 (stereo not drawn)	none
CN1CC(=O)N(c2cccnc2)Cc2c(NCC3CC3)ncnc21	none
Cc1nnnn1-c1cccc(C(=O)N2CC[C@@](O)(C3CCOCC3)[C@H](C)C2)c1	none
COc1ccc(N2CC(C(=O)NCCOc3ccccc3)NC2=O)cc1 (stereo not drawn)	none
O=C(CN1CCCc2nc(C3CC3)ncc2C1=O)NCCN1CCOCC1	none
CCc1nc(-c2c3n(c(=O)n(CC(=O)NCc4cccs4)c2=O)CCCCC3)no1	none
Cc1cccc(NC(=O)C2CCN(S(=O)(=O)c3c(C)noc3/C=C/c3ccco3)CC2)c1C	none
COc1ccc(C(=O)N2C(C(=O)N3CCCC3)COC23CCN(C(=O)C2CCC2)CC3)cc1 (stereo not drawn)	none
Cc1cccc(NC(=O)CC2Nc3cccc4cccc(c34)NC2=O)c1 (stereo not drawn)	none
COc1ccc(NC(=O)CCC2CCCN(C(=O)C3=C(C)OCCO3)C2)cc1Cl (stereo not drawn)	Pf Dd2 growth 3.16µM
CC(C)C[C@H](NC(=O)Cn1nc2c(cc1=O)CCCC2)C(=O)O	none
O=C(CC1CCCN(c2cnn(CC3CC3)c(=O)c2)C1)NCCN1CCCCC1 (stereo not drawn)	none
Cc1ccc(S(=O)(=O)NC[C@H]2OC[C@@H](NC3CCOCC3)[C@@H]2O)cc1	none
CC(C)CCN1CCC(N2CCN(C(=O)c3ccc(F)cc3F)CC2)C1=O (stereo not drawn)	none
COc1cc(OC)cc(-c2cc3nc(C)c(CCC(=O)Nc4ccccc4OC)c(C)n3n2)c1	none
CC(C)C[C@@H]1N[C@H](C(=O)NCc2ccccn2)Cc2cn(Cc3ccncc3)c3cccc1c23	none
COc1cc2ncc(C(=O)c3ccc(C)cc3)c(N3CCCCC3)c2cc1OC	none
NC1CC(c2cc(N3CCN(CCOc4ccccc4)CC3)ncn2)C1 (stereo not drawn)	none
CO[C@H]1C[C@@H](O)C12CCN(C(=O)c1ccc(OC(F)F)cc1)CC2	none
COCCNC(=O)[C@H]1C[C@H](Oc2ccccc2)CN1C(=O)COc1ccc(F)cc1	none
C[S+](=O)([O-])N1CCC(c2nnc3n2C(C(=O)N2CCN(c4ncccn4)CC2)CC3)CC1 (stereo not drawn)	none
FC(F)(F)c1cccc(Nc2ncc(-c3cccnc3)c3c2OCC3)c1	Pf Dd2 growth 8.9µM
COc1ccc(-c2ccc3nc(-c4ccccc4Br)oc3c2)c(OC)c1OC	none
Cc1cn2nc(C(=O)Nc3ccc(C(F)(F)F)cc3)cc2c(N2CCSCC2)n1	none
CCc1ccc(NC(=O)CSc2nccn2-c2cccc(C)c2C)cc1	none
CC(=O)Nc1ccc(NC(=O)Cn2ccn3nc(-c4ccccc4)c(CO)c3c2=O)cc1	none
Cc1ccc(C(=O)NC2CCN(c3cn[nH]c(=O)c3)CC2)cc1F	none
COCCN1CCCN(C(=O)c2cc(C)ccc2C)c2ccccc21	Pf Dd2 growth 10µM
CCOC(=O)c1ccc2ncc(C(=O)OCC)c(NCCc3ccc(OC)c(OC)c3)c2c1	Pf Dd2 growth 8.91µM
Cc1ccc(C)c(S(=O)(=O)NCCn2c(C)cnc2C2CCC2)c1	none
COC[C@@H]1CN(Cc2ccco2)C[C@H]1C(=O)N(C)C	none
CC(C)N1CC2CCC(C1)N2Cc1ccc(-c2ccsc2)cc1	Pf Dd2 growth 11µM
Cn1nccc1CN1CCC2(CC1)CN[S+](=O)([O-])c1ccccc1N2	none
COc1ccc(-c2cc(-c3cccc(CO)c3)cn3cncc23)cn1	Pf Dd2 growth 4µM
N#CC1=C(N)N(c2cccc(Cl)c2)C2=C(C(=O)CCC2)C1c1cc(CN2CCOCC2)cs1 (stereo not drawn)	Pf Dd2 growth 10µM
Cc1ccsc1[C@@H]1CCN(C(=O)c2ccc(-n3cnnn3)cc2)C[C@H]1O	none
CC1(C)CN(C(=O)Cn2cc(C(F)(F)F)ccc2=O)C[C@]1(C)O	none
CCOCCOC1CCN(C(=O)Cc2cccc(F)c2)CC1	none
Cc1cccc(N2CCN(C(=O)c3ccc4c(c3)c(C)c(C)n4C)CC2C)c1 (stereo not drawn)	none
Cc1ccc(C(=O)NC(C(=O)NC2CC2)C2CCN(C(=O)c3ccccc3F)CC2)cc1 (stereo not drawn)	none
O=C(CN1C(=O)NC2(CCCCC2)C1=O)Nc1ccc(C(F)(F)F)cc1	none
CC(=O)NC1(C)CN(Cc2ccc(-c3ccc(Oc4ccccc4)cc3)s2)C1	Pf Dd2 growth 4µM
Cc1ccc(CNC(=O)N2CCC(Cc3nc(-c4ccncc4)n[nH]3)CC2)cc1	none
Cc1noc(C)c1-c1cc2cc(CN(C)C)oc2c(-c2ccc([S+](C)(=O)[O-])cc2)n1	Pf Dd2 growth 8.91µM
Cn1ncc(N2CCC(NC(=O)c3ccsc3)CC2)cc1=O	none
Cc1cc(Cl)ccc1-c1cccc(C=O)c1	none
COc1ccccc1CN1CCc2nc(C(=O)Nc3ccc(Cl)cc3)oc2CC1	none
COc1ccc(Br)cc1CNC(=O)c1cc2c(=O)n(C)c3ccccc3c2s1	none
C[C@H]1[C@@H]2[C@@H](O)C([C@H](C)C(=O)NCc3cccnc3)CC[C@@]2(C)CC[C@@H]1NC(=O)c1ccc(C#N)cc1 (stereo partly drawn)	none
Cc1ccc(S(=O)(=O)c2nnn3c2nc(NC(C)c2ccccc2)c2sccc23)cc1 (stereo not drawn)	Pf Dd2 growth 10µM
CC1=C[C@@H](CN2CCC(O)CC2)[C@H](C(C)C)C[C@H]1Cc1nnc(C)o1	none
CC(C)c1ccc(CC(=O)N2CCCc3ncc(C(=O)Nc4ccn(C)n4)cc32)cc1	none
COc1cccc(N2C(=O)NC(=NC3CCCC3)C23CCCN(CC2CCCCC2)C3)c1 (stereo not drawn)	Pf Dd2 growth 10µM
COc1ccc2nc3n(c2c1)[C@@H](CNCc1ccc(C#N)cc1)COC3	none
O=C(c1ncccn1)N1CCc2c(n(CCOc3ccccc3)n(-c3ccccc3)c2=O)C1	none
O=C(Cc1cccs1)N1CCC2(CC1)N=C(c1ccc(Cl)cc1)NO2	none
CCNC(=O)N(C1CC1)C1CCOC2(CCN(C(=O)c3n[nH]c4ccccc34)CC2)C1 (stereo not drawn)	none
CC(C)NC(=O)CCc1cc2n(n1)CCN(C(=O)CN1CC(=O)NC1=O)C2	none
O[C@H]1CC[C@@H](Cc2cc(-c3ccc(F)cc3)on2)O[C@@H]1CNCc1ccncc1	Pf Dd2 growth 10µM
Nc1c(C(=O)Nc2ccc(OC(F)(F)F)cc2)sc2nc(-c3ccncc3)ccc12	none
CC(C(=O)NCc1ccccc1)N1C(=O)COc2ccc(C(=O)COc3ccc(Cl)cc3)cc21 (stereo not drawn)	none
COCCNC(=O)[C@@H]1C[C@@H](O)CN1C1CCN(C(=O)Cc2cccc(OC)c2)CC1	none
COc1ccc(CN2CCc3oc(C)c(C(=O)NC4CCN(C)CC4)c3C2)cc1	Pf Dd2 growth 10µM
O=c1[nH]c(C2CCCN(Cc3ccc(C(F)(F)F)cc3)C2)nn1-c1ccccc1 (stereo not drawn)	none
COc1ccccc1-c1ccc(CN2CC3CCC(C2)N3c2ccc(C(F)(F)F)cc2)cc1	none
COCCCNC(=O)N1CCc2nn(CC3CC3)c(=O)n2CC1	none
Cc1cc(S(=O)(=O)N2CCCC(Cn3cnc4cccnc43)C2)ccc1Cl (stereo not drawn)	none
CCOC(=O)N1CCc2c(sc3c2c(=O)n(Cc2ccccc2)c(=O)n3CC(=O)Nc2ccc(F)cc2)C1	none
